Laboratory results as given in PubChem BioAssay (Tox21).
Inconclusive results are not listed. The source made the active and inactive calls. Calls come from the whole dose curve; as a rule, active = well fitted curve in the direction sought with a large enough effect in the repeat runs; inconclusive = weak or mixed curves; inactive = no such curve, though single readings can be large; an effect the other way counts as inactive or inconclusive.

Legend:
[1] = qHTS RealTime-Glo MT Cell Viability Assay in HEK293 cells - 16 hour (AID 1224872); note: top concentration of the series differs between compounds; nearly all actives have a fitted effect of over 50% in size
Method in brief: (§1)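 HEK293 cells were seeded at 600 cells/well together with NanoLuc luciferase and cell-permeant prosubstrate, preincubated 5 h at 37 C/5% CO2, then given compound in DMSO by pintool. Luminescence from viable-cell prosubstrate reduction was read repeatedly over 40 h.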

[2] = qHTS RealTime-Glo MT Cell Viability Assay in HepG2 cells - 8 hour (AID 1224873); note: nearly all actives have a fitted effect of over 55% in size
Method in brief: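 HepG2 cells mixed with RealTime-Glo MT reagents (NanoLuc plus cell-permeant prosubstrate) were seeded at 600 cells/well, incubated 5 h at 37 C/5% CO2, then pinned with compounds in DMSO; nonlytic luminescence tracked viability during 40 h treatment.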

[3] = qHTS RealTime-Glo MT Cell Viability Assay in HEK293 cells - 40 hour (AID 1224874); details: RealTime-Glo luminescence; max response: active compounds read low; note: nearly all actives have a fitted effect of over 50% in size
Method in brief: (§2)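 Kinetic, non-lysing viability readout. Seed HEK293 (600/well) with reagent, incubate 5 h at 37 C/5% CO2, pin 23 nL compound in DMSO, incubate at 37 C, read luminescence at 0, 8, 16, 24, 32, 40 h.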

[4] = A CellTox Green Cytotoxicity Assay to monitor cytotoxicity in HepG2 cells - 16 hour (AID 1224876); note: nearly all actives have a fitted effect of over 45% in size
Method in brief: (§3)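 Cytotoxicity was tracked as dead-cell DNA fluorescence in HepG2 cells treated with test compounds at 37 C; each time-point value comes from one kinetic series spanning 0, 8, 16, 24, 32 and 40 h.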

[5] = qHTS RealTime-Glo MT Cell Viability Assay in HepG2 cells - 32 hour (AID 1224877); note: nearly all actives have a fitted effect of over 55% in size
Method in brief: (§4)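 HepG2 cells were seeded at 600 cells/well together with NanoLuc luciferase and a cell-permeant prosubstrate, preincubated 5 h at 37 C/5% CO2, then pin-dosed with compounds in DMSO. Nonlytic luminescence from viable cells was read at each time point.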

[6] = A CellTox Green Cytotoxicity Assay to monitor cytotoxicity in HepG2 cells - 24 hour (AID 1224878); note: nearly all actives have a fitted effect of over 45% in size
Method in brief: as §3

[7] = A CellTox Green Cytotoxicity Assay to monitor cytotoxicity in HepG2 cells - 40 hour (AID 1224879); note: nearly all actives have a fitted effect of over 40% in size
Method in brief: as §3

[8] = qHTS RealTime-Glo MT Cell Viability Assay in HEK293 cells - 0 hour (AID 1224880); note: top concentration of the series differs between compounds; nearly all actives have a fitted effect of over 45% in size
Method in brief: as §2

[9] = A CellTox Green Cytotoxicity Assay to monitor cytotoxicity in HepG2 cells - 0 hour (AID 1224882); note: nearly all actives have a fitted effect of over 35% in size
Method in brief: as §3

[10] = A CellTox Green Cytotoxicity Assay to monitor cytotoxicity in HepG2 cells - 32 hour (AID 1224883); note: nearly all actives have a fitted effect of over 50% in size
Method in brief: as §3

[11] = qHTS RealTime-Glo MT Cell Viability Assay in HepG2 cells - 16 hour (AID 1224885); note: nearly all actives have a fitted effect of over 50% in size
Method in brief: as §4

[12] = qHTS RealTime-Glo MT Cell Viability Assay in HEK293 cells - 24 hour (AID 1224886)
Method in brief: as §1

[13] = qHTS RealTime-Glo MT Cell Viability Assay in HEK293 cells - 8 hour (AID 1224887)
Method in brief: as §2

[14] = A CellTox Green Cytotoxicity Assay to monitor cytotoxicity in HEK293 cells - 16 hour (AID 1224888); note: nearly all actives have a fitted effect of over 35% in size
Method in brief: (§5)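 Real-time, in one plate: 600 HEK293 cells/well with dead-cell DNA dye, pinned compound after 5 h, 37 C incubation over 40 h; viable cells give no appreciable fluorescence.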

[15] = qHTS RealTime-Glo MT Cell Viability Assay in HepG2 cells - 0 hour (AID 1224889); note: nearly all actives have a fitted effect of over 50% in size
Method in brief: as §4

[16] = A CellTox Green Cytotoxicity Assay to monitor cytotoxicity in HepG2 cells - 8 hour (AID 1224890); note: nearly all actives have a fitted effect of over 45% in size
Method in brief: as §3

[17] = A CellTox Green Cytotoxicity Assay to monitor cytotoxicity in HEK293 cells - 24 hour (AID 1224875)
Method in brief: as §5

[18] = A CellTox Green Cytotoxicity Assay to monitor cytotoxicity in HEK293 cells - 32 hour (AID 1224881); note: nearly all actives have a fitted effect of over 40% in size
Method in brief: as §5

[19] = A CellTox Green Cytotoxicity Assay to monitor cytotoxicity in HEK293 cells - 8 hour (AID 1224884); note: nearly all actives have a fitted effect of over 35% in size
Method in brief: as §5
% is set by controls: 0 for no effect and ±100 for the full control effect.

CCOC(=O)NC(C)(C)Cc1ccc(Cl)cc1
inactive: Potency [1] | outcome [2] | max response [3] 0.66% | Potency [4] | Potency [5] | Potency [6] | Potency [7] | outcome [8] | outcome [9] | Potency [10] | Potency [11] | Potency [12] | Potency [13] | Potency [14] | outcome [15] | Potency [16]

Cc1ccc(Cl)c(O)c1
inactive: Potency [1] | outcome [2] | max response [3] 1.02% | Potency [17] | Potency [4] | Potency [5] | Potency [6] | Potency [7] | Potency [18] | outcome [9] | Potency [10] | Potency [19] | Potency [11] | Potency [12] | Potency [13] | Potency [14] | outcome [15] | Potency [16]

CCN[C@H](C)Cc1cccc(C(F)(F)F)c1
inactive: Potency [1] | outcome [2] | max response [3] -6.31% | Potency [17] | Potency [4] | Potency [5] | Potency [7] | Potency [18] | outcome [9] | Potency [10] | Potency [12] | Potency [13] | outcome [15] | Potency [16]

CCc1cc(OC)c(C[C@H](C)N)cc1OC
inactive: Potency [1] | outcome [2] | Potency [17] | Potency [4] | Potency [5] | Potency [6] | Potency [7] | outcome [8] | Potency [18] | outcome [9] | Potency [10] | Potency [19] | Potency [12] | Potency [13] | Potency [14] | outcome [15] | Potency [16]

CCN(CC)C1CCCCC1
inactive: Potency [1] | outcome [2] | max response [3] 2.39% | Potency [17] | Potency [4] | Potency [5] | Potency [6] | Potency [7] | Potency [18] | outcome [9] | Potency [10] | Potency [19] | Potency [12] | Potency [13] | Potency [14] | outcome [15] | Potency [16]

CC(=NC#N)N(C)Cc1ccc(Cl)nc1
inactive: Potency [1] | outcome [2] | max response [3] 8.58% | Potency [17] | Potency [4] | Potency [5] | Potency [6] | Potency [7] | outcome [8] | Potency [18] | outcome [9] | Potency [10] | Potency [19] | Potency [12] | Potency [13] | Potency [14] | outcome [15] | Potency [16]

C[C@H](CN1CCOCC1)C(C(=O)N1CCCC1)(c1ccccc1)c1ccccc1
inactive: outcome [2] | Potency [17] | Potency [4] | Potency [5] | Potency [6] | Potency [7] | outcome [8] | Potency [18] | outcome [9] | Potency [19] | Potency [11] | Potency [13] | Potency [14] | outcome [15] | Potency [16]

CCOC(=O)c1ncn2c1CN(C)C(=O)c1c(I)cccc1-2
inactive: Potency [1] | outcome [2] | max response [3] 1.2% | Potency [17] | Potency [4] | Potency [5] | Potency [6] | Potency [7] | outcome [8] | Potency [18] | outcome [9] | Potency [10] | Potency [19] | Potency [12] | Potency [14] | Potency [16]

C=C(C)[C@H]1CN[C@H](C(=O)O)[C@H]1CC(=O)O
inactive: Potency [1] | outcome [2] | max response [3] 0.763% | Potency [17] | Potency [4] | Potency [5] | Potency [6] | outcome [8] | Potency [18] | outcome [9] | Potency [10] | Potency [19] | Potency [11] | Potency [12] | Potency [13] | outcome [15] | Potency [16]

CCOP(=S)(OCC)SCCl
inactive: Potency [1] | outcome [2] | max response [3] -0.801% | Potency [17] | Potency [4] | Potency [5] | Potency [6] | Potency [7] | outcome [9] | Potency [10] | Potency [19] | Potency [12] | Potency [13] | Potency [14] | outcome [15] | Potency [16]

CC1NCCOC1c1ccccc1 (stereo not given)
inactive: Potency [1] | outcome [2] | max response [3] 4.25% | Potency [17] | Potency [4] | Potency [5] | Potency [6] | Potency [7] | outcome [8] | Potency [18] | outcome [9] | Potency [10] | Potency [19] | Potency [12] | Potency [13] | Potency [14] | outcome [15] | Potency [16]

CN1C(=O)COc2c(C(=O)NC3CN4CCC3CC4)cc(Cl)cc21 (stereo not given)
inactive: Potency [1] | outcome [2] | max response [3] 3.5% | Potency [17] | Potency [4] | Potency [5] | Potency [6] | Potency [7] | outcome [8] | Potency [18] | outcome [9] | Potency [10] | Potency [19] | Potency [12] | Potency [13] | outcome [15] | Potency [16]

C#CCOC(=O)/C=C(C)/C=C/CC(C)CCCC(C)C (stereo not given)
inactive: Potency [1] | outcome [2] | max response [3] 17.6% | Potency [17] | Potency [4] | Potency [5] | Potency [6] | outcome [8] | Potency [18] | outcome [9] | Potency [10] | Potency [19] | Potency [11] | Potency [12] | Potency [14] | Potency [16]

Cn1c(N)nc2c3cccnc3ccc21
inactive: Potency [1] | outcome [2] | max response [3] -11% | Potency [17] | Potency [4] | Potency [5] | Potency [6] | Potency [7] | outcome [8] | outcome [9] | Potency [10] | Potency [11] | Potency [12] | Potency [13] | Potency [16]
